Results as given in PubChem BioAssay AID624170 (National Center for Advancing Translational Sciences (NCATS), 2012).
In all, about 410,000 compounds went through this assay and about 850 (0.21%) were called active. Roughly 2% stayed inconclusive and do not appear here. For the sample, actives were picked, then their nearest neighbours and some compounds at random. Unmarked numbers belong to inactive results. The call rests on the fitted dose curve; in most records, active means well fitted inhibition curve with a large enough effect; inconclusive means small, poorly fitted or top-dose-only effect, or another doubt; inactive means no such curve, though single readings can be large or run the other way.

biological target: Glutaminase kidney isoform, mitochondrial (Homo sapiens) (UniProt O94925); assay: qHTS for Inhibitors of Glutaminase (GLS); details: GLS enzymatic activity, qHTS titration; series mostly up to 45.5 µM; activity change, negative = inhibition: at the top concentration
Description: Glutaminase (GLS) catalyzes the hydrolysis of glutamine into glutamate and ammonia. It plays a critical role in glutaminolysis, which is an important energy source for proliferating cells. It was shown that c-Myc, an oncogenic transcription factor known to regulate microRNAs and to stimulate cell proliferation, increases glutamine metabolism by stimulating the expression of GLS via direct suppression of miR23a and miR23b.
GLS is also thought to play a pathogenic role on HAD using a human HIV-1 infected macrophage system. […] GLS inhibition limits glutamate release and provides neuroprotection against HIV-1 infected macrophages.
The overall goal of this project is to identify small molecule inhibitors of GLS through quantitative high throughput screening (qHTS) of the MLSMR. A validated potent and selective inhibitor can be used as a tool molecule to further study the pharmacology of its target as well as explore its potential therapeutic application in cancer and inflammatory neurological disorders, such as HIV1-associated dementia (HAD) and multiple sclerosis.
NIH Chemical Genomics Center [NCGC]
NIH Molecular Libraries Probe Centers Network [MLPCN]
Assay Submitter (PI): Barbara S. Slusher, Johns Hopkins University
Three 3 uL of hKGA is dispensed into black well 1536-well plates in 45 mM KH2PO4 (pH 8.2), 0.02% Tween-20. Then 23 nL of compounds are added through pin tool transfer. To this, 1 uL of 1mM L-Glutamine and 1 uL of a solution of L-Glutamateoxidase, HRP, Amplex red are added. Plate is centrifuged for 25 sec before an initial fluorescence read is obtained on the ViewLux, after 30 min of RT incubation, the final read is taken on the ViewLux.
On the % scale 0 is the no-effect control and ±100 the full control effect; potency means the concentration at half of the fitted maximal effect.

Glutaminase kidney isoform, mitochondrial (Homo sapiens), sequence (O94925 whole entry, looked up, canonical isoform): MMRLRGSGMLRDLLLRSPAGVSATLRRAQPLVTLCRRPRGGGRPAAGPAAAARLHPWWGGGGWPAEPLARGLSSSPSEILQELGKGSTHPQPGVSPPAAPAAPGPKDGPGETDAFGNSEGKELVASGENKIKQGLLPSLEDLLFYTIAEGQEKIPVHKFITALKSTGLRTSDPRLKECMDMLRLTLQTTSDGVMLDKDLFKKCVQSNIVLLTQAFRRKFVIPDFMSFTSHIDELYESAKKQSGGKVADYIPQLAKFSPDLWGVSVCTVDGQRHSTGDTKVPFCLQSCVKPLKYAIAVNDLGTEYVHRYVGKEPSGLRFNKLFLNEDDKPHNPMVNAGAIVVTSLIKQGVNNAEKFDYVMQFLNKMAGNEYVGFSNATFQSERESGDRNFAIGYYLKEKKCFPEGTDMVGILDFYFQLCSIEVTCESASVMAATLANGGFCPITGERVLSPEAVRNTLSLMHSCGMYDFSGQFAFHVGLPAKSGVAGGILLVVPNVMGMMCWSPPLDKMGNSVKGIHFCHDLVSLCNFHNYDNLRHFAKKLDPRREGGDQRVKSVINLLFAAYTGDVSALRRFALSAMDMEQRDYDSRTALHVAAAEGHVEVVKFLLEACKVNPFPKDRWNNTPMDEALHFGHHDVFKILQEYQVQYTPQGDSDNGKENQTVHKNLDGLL

SMILES | activity change, negative = inhibition | Potency
Cc1ccc(CN2CCC(CNC(=O)c3cnn(-c4ccccc4Cl)c3C3CCN(C(=O)OC(C)(C)C)CC3)CC2)cc1 | 4.11% | 
CC(NC(=O)CCc1cn(Cc2ccccc2Cl)c2ccccc12)c1ccccc1 (stereo not given) | -0.697% | 
COc1cc([C@@H]2c3cc4c(cc3[C@@H](O[C@@H]3O[C@@H]5CO[C@@H](C)O[C@H]5[C@H](O)[C@H]3O)[C@H]3COC(=O)[C@H]23)OCO4)cc(OC)c1OP(=O)(O)O | -14.1% | 
CCOC(=O)Cc1cccc(-c2cc(CCCCCCc3ccc(O[C@H]4O[C@H](COC(C)=O)[C@@H](OC(C)=O)[C@H](OC(C)=O)[C@@H]4OC(C)=O)c(-c4cccc(CC(=O)OCC)c4)c3)ccc2O[C@H]2O[C@H](COC(C)=O)[C@@H](OC(C)=O)[C@H](OC(C)=O)[C@@H]2OC(C)=O)c1 | 3.57% | 
COCCn1c(Cc2cccn2C)nnc1SCC(=O)Nc1nccs1 | -12.2% | 
CCOc1cc(/C=N/n2cnnc2)c(Br)cc1O | 27.6% | 
C=Cc1ccc(C(=O)N2CCCC(CCC(=O)N3CCN(c4ccccn4)CC3)C2)cc1 (stereo not given) |  | 17.8 µM (active)
COc1ccc(/C(O)=C2/C(=O)C(=O)N(CCCN(C)C)C2c2ccccc2)cc1OC (stereo not given) | -4.13% | 
O=C(Nc1ccc(O)cc1)c1ccccc1O | 18.9% | 
CCCN(CCC)S(=O)(=O)c1ccc(C(=O)Nc2sc3c(c2C(=O)OC)CCN(CC)C3)cc1 | 4.53% | 
O=C1C(c2[nH]c3ccccc3c2O)=Nc2ccccc21 | -15.6% | 
C=C1c2c(Cl)ccc(O)c2C(O)=C2C(=O)[C@]3(O)C(O)=C(C(N)=O)C(=O)[C@@H](N(C)C)[C@@H]3[C@@H](O)C12 (stereo not given in full) |  | 10 µM (active)
Cn1c(=O)c2c(nc(NCCNC(=O)c3ccco3)n2Cc2ccccc2F)n(C)c1=O | -2.17% | 
O=S(=O)(/C=C/c1ccccc1)N1CCNCC1 | -5.7% | 
CCOc1ccc(NS(=O)(=O)c2ccc(N)cc2)nn1 | -3.75% | 
COC(=O)[C@@H]1CC2=CC(=O)CC[C@]2(C)[C@@]23O[C@@H]2C[C@@]2(C)[C@@H](CC[C@@]24CCC(=O)O4)[C@H]13 | 11.8% | 
Cc1ccc(CN2CCc3nc(N4CCN(C)CC4)ncc3C2)cc1 | 21.7% | 
Cn1c(SCC(=O)N/N=C/c2ccc(O)c(O)c2)nc2ccccc21 |  | 17.8 µM (active)
COc1cccc(CC(=O)N2CCCC(CCC(=O)N3CCN(c4ccccn4)CC3)C2)c1 (stereo not given) | -4.22% | 
CO/N=C(\C(=O)N[C@@H]1C(=O)N2C(C(=O)O)=C(Cn3nnc(C)n3)CS[C@H]12)c1csc(N)n1 | 1.07% | 
Cn1c(=O)c2c(nc(NCCc3ccccc3)n2Cc2ccccc2Br)n(C)c1=O | 4.52% | 
COc1cc(NC(=O)c2nn(-c3ccc(C)cc3)c(=O)c3c2c2ccccc2n3C)cc(OC)c1OC | -5.7% | 
FC(F)(F)C1CCCN(c2nsc3ccccc23)C1 (stereo not given) |  | 7.94 µM (active)
CCCN(CC)[C@@H](CC)C(=O)Nc1c(C)cccc1C | 3.2% | 
CCOc1cccc(/C=N/N2C(=O)CSC2=S)c1O |  | 10 µM (active)
